# Results published in the supplement of paper PMC4466140.
# B1: unnamed (peptide)
# chain: KKAPPPVVKPKPRNF
# Target: AgAbp1
# Experiment: SPOT peptide array binding signal intensity (averaged, normalized) (arbitrary units (background-subtracted, floor 0; scale differs between SH3 domains)); higher = stronger binding of the SH3 domain to the peptide
# Method in brief: (§1)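 GST-fused SH3 domains from four yeast species were expressed in E. coli BL21(DE3), purified on glutathione Sepharose and incubated at 10 μg/ml overnight at 4°C in TBS-based blocking buffer on cellulose membranes carrying synthetic 15-mer peptides, with cysteines replaced by serines. Bound protein was detected with anti-GST antibody, an HRP anti-mouse secondary and luminol, then imaged and quantified with Genespotter. Binding signal is the normalized, background-subtracted spot intensity averaged over replicates, in arbitrary units that differ between domains.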
row,Binder,SPOT peptide array binding signal intensity
1,B1,4680

# Target: AgBbc1
# Experiment: as above
# Method in brief: as §1
row,Binder,SPOT peptide array binding signal intensity
1,B1,58

# Target: AgBem1-D1
# Experiment: as above
# Method in brief: as §1
row,Binder,SPOT peptide array binding signal intensity
1,B1,44.5

# Target: AgBzz1-D1
# Experiment: as above
# Method in brief: as §1
row,Binder,SPOT peptide array binding signal intensity
1,B1,316

# Target: AgBzz1-D2
# Experiment: as above
# Method in brief: as §1
row,Binder,SPOT peptide array binding signal intensity
1,B1,101

# Target: AgCyk3
# Experiment: as above
# Method in brief: as §1
row,Binder,SPOT peptide array binding signal intensity
1,B1,≤ 0

# Target: AgFus1
# Experiment: as above
# Method in brief: as §1
row,Binder,SPOT peptide array binding signal intensity
1,B1,31

# Target: AgHof1
# Experiment: as above
# Method in brief: as §1
row,Binder,SPOT peptide array binding signal intensity
1,B1,63.5

# Target: AgHse1
# Experiment: as above
# Method in brief: as §1
row,Binder,SPOT peptide array binding signal intensity
1,B1,39

# Target: AgLsb1
# Experiment: as above
# Method in brief: as §1
row,Binder,SPOT peptide array binding signal intensity
1,B1,1.75

# Target: AgLsb4
# Experiment: as above
# Method in brief: as §1
row,Binder,SPOT peptide array binding signal intensity
1,B1,12.5

# Target: AgMyo5
# Experiment: as above
# Method in brief: as §1
row,Binder,SPOT peptide array binding signal intensity
1,B1,≤ 0

# Target: AgNbp2
# Experiment: as above
# Method in brief: as §1
row,Binder,SPOT peptide array binding signal intensity
1,B1,45

# Target: AgRvs167
# Experiment: as above
# Method in brief: as §1
row,Binder,SPOT peptide array binding signal intensity
1,B1,6

# Target: AgSho1
# Experiment: as above
# Method in brief: as §1
row,Binder,SPOT peptide array binding signal intensity
1,B1,15

# Target: AgSla1-D1-D2
# Experiment: as above
# Method in brief: as §1
row,Binder,SPOT peptide array binding signal intensity
1,B1,8

# Target: AgSla1-D3
# Experiment: as above
# Method in brief: as §1
row,Binder,SPOT peptide array binding signal intensity
1,B1,32.5

# Target: CaAbp1-D1
# Experiment: as above
# Method in brief: as §1
row,Binder,SPOT peptide array binding signal intensity
1,B1,3270

# Target: CaAbp1-D2
# Experiment: as above
# Method in brief: as §1
row,Binder,SPOT peptide array binding signal intensity
1,B1,6180

# Target: CaBbc1
# Experiment: as above
# Method in brief: as §1
row,Binder,SPOT peptide array binding signal intensity
1,B1,154

# Target: CaBem1-D1
# Experiment: as above
# Method in brief: as §1
row,Binder,SPOT peptide array binding signal intensity
1,B1,15.5

# Target: CaBzz1-D1
# Experiment: as above
# Method in brief: as §1
row,Binder,SPOT peptide array binding signal intensity
1,B1,1220

# Target: CaBzz1-D2
# Experiment: as above
# Method in brief: as §1
row,Binder,SPOT peptide array binding signal intensity
1,B1,2260

# Target: CaCyk3
# Experiment: as above
# Method in brief: as §1
row,Binder,SPOT peptide array binding signal intensity
1,B1,5

# Target: CaFus1
# Experiment: as above
# Method in brief: as §1
row,Binder,SPOT peptide array binding signal intensity
1,B1,45.5

# Target: CaHof1
# Experiment: as above
# Method in brief: as §1
row,Binder,SPOT peptide array binding signal intensity
1,B1,1

# Target: CaHse1
# Experiment: as above
# Method in brief: as §1
row,Binder,SPOT peptide array binding signal intensity
1,B1,1.25

# Target: CaLsb1
# Experiment: as above
# Method in brief: as §1
row,Binder,SPOT peptide array binding signal intensity
1,B1,2.5

# Target: CaLsb4
# Experiment: as above
# Method in brief: as §1
row,Binder,SPOT peptide array binding signal intensity
1,B1,15.5

# Target: CaMyo5
# Experiment: as above
# Method in brief: as §1
row,Binder,SPOT peptide array binding signal intensity
1,B1,1.5

# Target: CaNbp2
# Experiment: as above
# Method in brief: as §1
row,Binder,SPOT peptide array binding signal intensity
1,B1,36.5

# Target: CaRvs167
# Experiment: as above
# Method in brief: as §1
row,Binder,SPOT peptide array binding signal intensity
1,B1,11

# Target: CaRvs167-3
# Experiment: as above
# Method in brief: as §1
row,Binder,SPOT peptide array binding signal intensity
1,B1,8

# Target: CaSho1
# Experiment: as above
# Method in brief: as §1
row,Binder,SPOT peptide array binding signal intensity
1,B1,23

# Target: CaSla1-D1-D2
# Experiment: as above
# Method in brief: as §1
row,Binder,SPOT peptide array binding signal intensity
1,B1,3160

# Target: CaSla1-D3
# Experiment: as above
# Method in brief: as §1
row,Binder,SPOT peptide array binding signal intensity
1,B1,4.75

# Target: ScAbp1
# Experiment: as above
# Method in brief: as §1
row,Binder,SPOT peptide array binding signal intensity
1,B1,7880

# Target: ScBbc1
# Experiment: as above
# Method in brief: as §1
row,Binder,SPOT peptide array binding signal intensity
1,B1,3

# Target: ScBem1-D1
# Experiment: as above
# Method in brief: as §1
row,Binder,SPOT peptide array binding signal intensity
1,B1,6

# Target: ScBzz1-D1
# Experiment: as above
# Method in brief: as §1
row,Binder,SPOT peptide array binding signal intensity
1,B1,178

# Target: ScBzz1-D2
# Experiment: as above
# Method in brief: as §1
row,Binder,SPOT peptide array binding signal intensity
1,B1,60

# Target: ScCyk3
# Experiment: as above
# Method in brief: as §1
row,Binder,SPOT peptide array binding signal intensity
1,B1,7

# Target: ScFus1
# Experiment: as above
# Method in brief: as §1
row,Binder,SPOT peptide array binding signal intensity
1,B1,15

# Target: ScHof1
# Experiment: as above
# Method in brief: as §1
row,Binder,SPOT peptide array binding signal intensity
1,B1,3.5

# Target: ScHse1
# Experiment: as above
# Method in brief: as §1
row,Binder,SPOT peptide array binding signal intensity
1,B1,61

# Target: ScLsb1
# Experiment: as above
# Method in brief: as §1
row,Binder,SPOT peptide array binding signal intensity
1,B1,20.5

# Target: ScLsb2
# Experiment: as above
# Method in brief: as §1
row,Binder,SPOT peptide array binding signal intensity
1,B1,2

# Target: ScLsb3
# Experiment: as above
# Method in brief: as §1
row,Binder,SPOT peptide array binding signal intensity
1,B1,≤ 0

# Target: ScLsb4
# Experiment: as above
# Method in brief: as §1
row,Binder,SPOT peptide array binding signal intensity
1,B1,3.5

# Target: ScMyo3
# Experiment: as above
# Method in brief: as §1
row,Binder,SPOT peptide array binding signal intensity
1,B1,≤ 0

# Target: ScMyo5
# Experiment: as above
# Method in brief: as §1
row,Binder,SPOT peptide array binding signal intensity
1,B1,≤ 0

# Target: ScNbp2
# Experiment: as above
# Method in brief: as §1
row,Binder,SPOT peptide array binding signal intensity
1,B1,32

# Target: ScPex13
# Experiment: as above
# Method in brief: as §1
row,Binder,SPOT peptide array binding signal intensity
1,B1,0.5

# Target: ScRvs167
# Experiment: as above
# Method in brief: as §1
row,Binder,SPOT peptide array binding signal intensity
1,B1,5.17

# Target: ScSho1
# Experiment: as above
# Method in brief: as §1
row,Binder,SPOT peptide array binding signal intensity
1,B1,37.5

# Target: ScSla1-D1-D2
# Experiment: as above
# Method in brief: as §1
row,Binder,SPOT peptide array binding signal intensity
1,B1,3640

# Target: ScSla1-D3
# Experiment: as above
# Method in brief: as §1
row,Binder,SPOT peptide array binding signal intensity
1,B1,17

# Target: SpAbp1-D1
# Experiment: as above
# Method in brief: as §1
row,Binder,SPOT peptide array binding signal intensity
1,B1,2160

# Target: SpBbc1
# Experiment: as above
# Method in brief: as §1
row,Binder,SPOT peptide array binding signal intensity
1,B1,0.75

# Target: SpBzz1-D1
# Experiment: as above
# Method in brief: as §1
row,Binder,SPOT peptide array binding signal intensity
1,B1,318

# Target: SpBzz1-D2
# Experiment: as above
# Method in brief: as §1
row,Binder,SPOT peptide array binding signal intensity
1,B1,0.5

# Target: SpCyk3
# Experiment: as above
# Method in brief: as §1
row,Binder,SPOT peptide array binding signal intensity
1,B1,1

# Target: SpHof1
# Experiment: as above
# Method in brief: as §1
row,Binder,SPOT peptide array binding signal intensity
1,B1,12

# Target: SpHof1-2
# Experiment: as above
# Method in brief: as §1
row,Binder,SPOT peptide array binding signal intensity
1,B1,13.2

# Target: SpHof1-3
# Experiment: as above
# Method in brief: as §1
row,Binder,SPOT peptide array binding signal intensity
1,B1,31

# Target: SpHse1
# Experiment: as above
# Method in brief: as §1
row,Binder,SPOT peptide array binding signal intensity
1,B1,117

# Target: SpLsb1
# Experiment: as above
# Method in brief: as §1
row,Binder,SPOT peptide array binding signal intensity
1,B1,1140

# Target: SpLsb4
# Experiment: as above
# Method in brief: as §1
row,Binder,SPOT peptide array binding signal intensity
1,B1,27

# Target: SpMyo1
# Experiment: as above
# Method in brief: as §1
row,Binder,SPOT peptide array binding signal intensity
1,B1,7

# Target: SpNbp2
# Experiment: as above
# Method in brief: as §1
row,Binder,SPOT peptide array binding signal intensity
1,B1,43

# Target: SpPex13
# Experiment: as above
# Method in brief: as §1
row,Binder,SPOT peptide array binding signal intensity
1,B1,3.5

# Target: SpRvs167
# Experiment: as above
# Method in brief: as §1
row,Binder,SPOT peptide array binding signal intensity
1,B1,≤ 0

# Target: SpSla1-D1-D2
# Experiment: as above
# Method in brief: as §1
row,Binder,SPOT peptide array binding signal intensity
1,B1,5.5

# Target: SpSla1-D3
# Experiment: as above
# Method in brief: as §1
row,Binder,SPOT peptide array binding signal intensity
1,B1,10.5
